Assay results reported in ChEMBL document CHEMBL1201862, “PubChem BioAssay data set” (2004).
Hit rate of the full screen: of about 400,000 compounds, about 2,100 (0.53%) were called active. Not shown: some 14% with an inconclusive outcome. The sample holds actives, similar compounds and a random draw of the others, so the mix is not that of the screen. The rule behind the calls is not given here.

Target: Ataxin-2 (Homo sapiens) (UniProt Q99700)
Assay: qHTS for Inhibitors of ATXN expression.
Type: functional

Ataxin-2 (Homo sapiens), sequence (Q99700 whole entry): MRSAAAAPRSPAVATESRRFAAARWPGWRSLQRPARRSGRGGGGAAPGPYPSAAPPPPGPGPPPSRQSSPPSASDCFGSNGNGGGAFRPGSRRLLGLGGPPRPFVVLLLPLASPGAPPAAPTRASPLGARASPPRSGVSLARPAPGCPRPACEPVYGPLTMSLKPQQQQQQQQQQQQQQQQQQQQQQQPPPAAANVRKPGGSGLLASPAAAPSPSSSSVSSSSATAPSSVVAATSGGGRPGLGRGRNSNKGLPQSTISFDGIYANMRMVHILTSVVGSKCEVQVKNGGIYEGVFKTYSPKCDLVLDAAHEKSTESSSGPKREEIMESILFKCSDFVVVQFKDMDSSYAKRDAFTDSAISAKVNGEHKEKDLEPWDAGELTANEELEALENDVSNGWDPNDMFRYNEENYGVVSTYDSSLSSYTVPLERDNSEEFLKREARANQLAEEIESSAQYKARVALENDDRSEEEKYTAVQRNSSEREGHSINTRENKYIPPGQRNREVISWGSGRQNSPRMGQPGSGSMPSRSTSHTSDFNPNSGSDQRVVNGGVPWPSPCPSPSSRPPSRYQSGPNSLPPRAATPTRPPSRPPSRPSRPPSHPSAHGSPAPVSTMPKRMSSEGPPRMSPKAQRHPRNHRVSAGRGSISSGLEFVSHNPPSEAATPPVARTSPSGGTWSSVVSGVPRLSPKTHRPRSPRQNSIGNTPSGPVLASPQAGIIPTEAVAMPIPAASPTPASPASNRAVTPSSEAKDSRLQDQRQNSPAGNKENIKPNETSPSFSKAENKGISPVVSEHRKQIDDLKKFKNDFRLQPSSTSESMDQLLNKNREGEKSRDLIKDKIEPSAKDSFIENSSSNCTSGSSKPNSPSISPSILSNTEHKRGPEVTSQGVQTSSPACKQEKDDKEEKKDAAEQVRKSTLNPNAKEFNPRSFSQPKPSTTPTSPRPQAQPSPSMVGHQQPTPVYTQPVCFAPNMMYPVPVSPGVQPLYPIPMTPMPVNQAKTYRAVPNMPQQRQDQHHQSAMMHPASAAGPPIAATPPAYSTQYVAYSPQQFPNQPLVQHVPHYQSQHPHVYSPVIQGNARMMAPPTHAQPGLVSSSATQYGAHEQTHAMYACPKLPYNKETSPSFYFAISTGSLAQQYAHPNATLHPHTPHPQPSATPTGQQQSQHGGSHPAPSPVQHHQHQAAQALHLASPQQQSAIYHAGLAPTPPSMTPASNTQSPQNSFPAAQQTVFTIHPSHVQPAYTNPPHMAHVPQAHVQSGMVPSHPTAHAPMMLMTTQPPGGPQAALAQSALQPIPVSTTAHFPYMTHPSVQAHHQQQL

Structure (SMILES) | Potency
O=C(CCl)Nc1ccc(S(=O)(=O)NC2=NCCCCC2)cc1 | 13.4 µM (active)
O=C(CN1C(=O)c2cccc3cccc1c23)Nc1ccccc1 | inactive
C=C(C)COc1ccc(-c2n[nH]cc2-c2ccc(OC)c(OC)c2)c(O)c1 | 44.7 µM (active)
O=C(NCCc1ccc(Cl)cc1)c1ccc2c(c1)N(Cc1ccc(F)cc1Cl)C(=O)CS2 | 14.1 µM (active)
N#Cc1c(N)n(-c2cccc(C(=O)O)c2)c2nc3ccccc3nc12 | inactive
COc1ccc(OC(F)(F)F)cc1CC1(C)C(=O)Nc2ccc(-c3ccsc3)cc21 (stereo not drawn) | 39.8 µM (active)
Cc1c(C)c2ccc(O[C@@H]3O[C@H](CO)[C@@H](O)[C@H](O)[C@H]3O)c(C)c2oc1=O | inactive
O=C(CCN1Cc2ccccc2C1)c1ccc2c(c1)OCCO2 | 25.1 µM (active)
CC(OC(=O)Cn1cnc2c1c(=O)n(C)c(=O)n2C)C(=O)Nc1ccc(Cl)cc1 (stereo not drawn) | inactive
Cc1cccc(N2CCN(C(=O)c3cc4c(=O)n(C)c5ccccc5c4n3C)CC2C)c1 (stereo not drawn) | 39.8 µM (active)
CCCCN(C(=O)C1CCC(CNS(=O)(=O)c2cccc3nsnc23)CC1)c1ccccc1 (stereo not drawn) | 39.8 µM (active)
CC(=O)N(Cc1ccccc1)c1ncc2c(n1)c(=O)c(C#N)c1ccccn12 | inactive
COC(=O)c1ccccc1-c1c2ccc(=N)cc-2oc2cc(N)ccc12 | inactive
CCC(=O)c1cc2c(C)cc(=O)oc2c(C)c1OC(C)=O | inactive
CCOc1ccc(S(=O)(=O)[N-]c2nc3ccccc3nc2-[n+]2ccc(NC(=O)c3cccs3)cc2)cc1 | inactive
Cc1ccc(N(C)C(CNS(=O)(=O)c2ccccc2)c2ccccc2)cc1 (stereo not drawn) | 25.1 µM (active)
Cc1ccc(Sc2ncccc2C(=O)N(C)Cc2cccs2)c(C)c1 | inactive
Cc1oc2ccc(O)c(CN3CCCC3)c2c1C(=O)Nc1ccc(C(C)C)cc1 | 15.8 µM (active)
Cc1nnc(SCc2cccc3ccccc23)s1 | inactive
COc1cc(OC)c(OC)cc1C=Cc1ccc2ccccc2n1 | inactive
Cc1ccc(C(=O)Nc2nc3n(n2)C(c2ccc(F)cc2)C=C(c2ccccc2)N3)cc1 (stereo not drawn) | inactive
CCCc1cc(NCCCN(C)C)n2c(nc3ccccc32)c1C#N | inactive
COc1cnc(-c2ccccc2)nc1Oc1ccc(Cl)cc1C | inactive
Cn1c(=O)n(Cc2ccc(Br)cc2)c2ccccc21 | inactive
CCOC(=O)c1cnc2c(C)cc(Cl)cc2c1N1CCN(C)CC1 | inactive

Structure (SMILES) | Potency
O=C1/C(=C/Nc2nnc(CCCO)[nH]2)c2ccccc2C(=O)N1c1ccccc1Cl | inactive
CCOc1cccc(C2c3c(-c4cc(C)ccc4O)n[nH]c3C(=O)N2Cc2ccco2)c1 (stereo not drawn) | 39.8 µM (active)
CCn1c2ccccc2nc2cc3c(cc21)c(Cl)c(=O)c1ccccc13 | 7.94 µM (active)
CCCCCc1c(-c2ccccc2OC)ncn1CCc1ccccc1OC | 31.6 µM (active)
CCCCN(C)C1=CC2=CC(=C(C#N)C#N)CCC2CC1 (stereo not drawn) | inactive
C=CCSc1nnc(C)c(/C=C/Nc2ccc(Cl)cc2)n1 | inactive
Cc1ccc(S(=O)(=O)NCCC(=O)Oc2ccc3ccc(=O)oc3c2)cc1 | inactive
CCc1cc(=O)oc2c(CNCc3ccc(OC)cc3OC)c(O)c(Cl)cc12 | inactive
Cc1cccc(OCc2n(C)c3ccccc3[n+]2CC(=O)OC2CC(C)CCC2C(C)C)c1 (stereo not drawn) | 35.5 µM (active)
Nc1ccc2nc3c(=O)n(CCc4ccccc4)c(=O)[nH]c3nc2c1 | inactive
O=C(OCc1nc2ccccc2s1)c1ccccc1O | inactive
CCN(C(=O)COC(=O)CCC(=O)c1ccc(Cl)cc1)c1c(N)n(Cc2ccccc2)c(=O)[nH]c1=O | inactive
CC(=O)Cn1c(=O)oc2ccccc21 | inactive
CC1CCCCC12NC(=O)N(CC(=O)N(C)Cc1nc(O)c3ccccc3n1)C2=O (stereo not drawn) | inactive
Cc1ccc(S(=O)(=O)NCc2c(-c3ccccc3)noc2C)cc1 | inactive
CN(C)c1ccc(/C=C/C(=O)c2ccc3c(c2)OCO3)cc1 | inactive
COc1ccc(OCCCC(=O)ON=C(N)c2ccccc2C)cc1 | inactive
CC(=O)N(C1=C(Cl)C(=O)c2ccccc2C1=O)c1ccc(C(=O)O)cc1 | inactive
COc1ccc(C2CC(c3cccc(F)c3)=NN2c2ccc(S(N)(=O)=O)cc2)cc1 (stereo not drawn) | inactive
CCCCC(NC(=O)Cc1c(C)c2cc3c4c(oc3cc2oc1=O)CCCC4)C(=O)O (stereo not drawn) | inactive
CCN(CC)CCNC(=O)c1[nH]c2ccccc2c1Sc1ccc(Cl)cc1 | 28.2 µM (active)
O=C(O)CCSc1nnc(CNc2ccc(Cl)cc2)n1Cc1ccccc1 | inactive
Cc1cc(N2CCOCC2)n2ncc(-c3ccccc3Cl)c2n1 | inactive
Cn1cc(/C=C2\SC(=O)N(c3ccccc3)C2=O)c2ccccc21 | inactive
CC(C)(C)C(=O)Nc1nc2c(s1)CN(Cc1ccccc1)CC2 | inactive

Structure (SMILES) | Potency
Cc1cc(C)c(C#N)c(OCc2ccc(Cl)nc2)n1 | inactive
CCOC(=O)c1ccc(Nc2cnc3ccccc3n2)cc1 | inactive
Cc1ccc(S(=O)(=O)[N-]c2nc3ccccc3nc2-[n+]2ccn(Cc3ccccc3)c2)cc1 | inactive
CN(C)C(=O)CCc1ccc2c3c([nH]c2c1)[C@]1(CCC2CCCC2)[C@@H](C(=O)N2CCOCC2)C[C@H](CC(=O)NCc2cccc(C(F)(F)F)c2)C(=O)N1CC3 | 31.6 µM (active)
Cc1ccc(NC(=O)N(CCC#N)Cc2ccccc2)cc1 | inactive
CC(C(=O)Nc1nc(-c2ccc(F)c(F)c2)cs1)N1C(=O)C2CC=CCC2C1=O (stereo not drawn) | inactive
CCN1C(=O)c2ccc(C(=O)Nc3cccc(C(=O)O)c3)cc2C1=O | inactive
CCOC(=O)C1CCN(C(c2ccc(OC)c(OC)c2)c2sc3nc(C)nn3c2O)CC1 (stereo not drawn) | inactive
O=C(Oc1ccc2c(-c3ccccc3)cc(=O)oc2c1)c1cccs1 | inactive
COc1cc(/C=N/NC(=O)CCC(=O)Nc2ccc(F)cc2)ccc1O | inactive
c1ccc2c(Nc3ccc(N4CCOCC4)cc3)nc(N3CCOCC3)nc2c1 | inactive
O=C(Nc1nnc(C(F)(F)F)s1)c1c(F)cccc1F | inactive
N#CC1=C(N)Oc2cc(O)c(Cl)cc2C1c1cccnc1 (stereo not drawn) | inactive
COc1ccc2c(c1)C(=O)N(c1ccc(C)cc1C)C(=O)C2 | 35.5 µM (active)
CCOC(=O)c1c(N)n(CCOC(=O)c2cccs2)c2nc3ccccc3nc12 | inactive
CN(C)CCCN(C(=O)c1ccc2c(c1)CCCC2)c1nc2ccc(Cl)cc2s1 | 31.6 µM (active)
O=C(COC(=O)c1ccc(Cl)nc1)Nc1ccc2c(c1)CCC2 | inactive
CCOc1ccccc1NC(=O)Nc1ccc2nc(N3CCN(C)CC3)cc(C)c2c1 | 31.6 µM (active)
COc1ccc(CN2C(=O)c3cccnc3C2=O)cc1S(=O)(=O)N1CCOc2ccc(C)cc21 | inactive
COc1ccc(-c2cc3nc(C)c(CCC(=O)NCc4ccc(F)cc4)c(C)n3n2)c(OC)c1 | inactive
O=C(c1ccccc1NS(=O)(=O)c1ccc([N+](=O)[O-])cc1[N+](=O)[O-])N1O[C@@H]2C=C[C@H]1C2 | 22.4 µM (active)
N#Cc1cnn2c(-c3cccc([N+](=O)[O-])c3)ccnc12 | inactive
Cc1ccc(C2N(C)C(=O)c3ccccc3N2C)cc1 (stereo not drawn) | inactive
O=C(c1ccccc1)c1ccc(OCC(O)CNCc2ccc(F)cc2)cc1 (stereo not drawn) | inactive
COc1ccc(C)cc1Nc1n[n+](-c2ccccc2)c(-c2c(OC)ccc3ccccc23)s1 | 20 µM (active)

Structure (SMILES) | Potency
COc1ccc(CNc2cccc3[nH]c(C(F)(F)F)nc23)cc1OC | inactive
COc1ccc(CNCCC2(C(C)C)CCOC(C)(C)C2)cc1 (stereo not drawn) | inactive
COc1ccc(C(=O)c2oc3ccccc3c2NC(=O)c2ccc(F)cc2)cc1 | inactive
COc1ccc(CCN(C(=O)/C=C/C(=O)O)C2CC(=O)N(c3ccccc3)C2=O)cc1 (stereo not drawn) | inactive
O=C(Cc1ccccc1C(=O)O)Nc1cccc2ccccc12 | inactive
Cc1c(N=C2C=C(Br)C(=O)C(Br)=C2)c(=O)n(-c2ccccc2)n1C | inactive
C/C(=N\NC(=O)c1ccc(-n2cnnn2)cc1)c1ccc(Cl)cc1 | inactive
O=C(NCCN1CCOCC1)c1cc2c(=O)n3ccccc3nc2n1Cc1ccccc1 | inactive
O=C(c1ccccc1)C(CCC(CN1CCOCC1)C(=O)c1ccccc1)CN1CCOCC1 (stereo not drawn) | 14.1 µM (active)
O=C(Nc1ccc(N2CCN(C(=O)c3ccco3)CC2)c(Cl)c1)c1cc2ccccc2o1 | 22.4 µM (active)
Cc1ccc(C(=O)Sc2cccccc2=O)cc1 | 2.51 µM (active)
CS(=O)(=O)c1ccc(C(=O)NCCN2C(=O)S/C(=C\c3cccnc3)C2=O)cc1[N+](=O)[O-] | 11.2 µM (active)
Cc1ccc(S(=O)(=O)Nc2ccccc2/C=N/c2nc3ccccc3n2C(C)C)cc1 | inactive
Cc1cc(-c2nnc3n2N=C(c2ccccc2)CS3)[nH]n1 | inactive
Cc1cccc2c(SCC(N)=O)nc(-c3ccccc3)nc12 | inactive
C[C@H](CO)N1C[C@H](C)[C@H](CN(C)C(=O)c2ccccc2)OCc2ccccc2-c2c(n(C)c3ccccc23)C1=O | 22.4 µM (active)
COc1ccc2c(Sc3ccccc3)c(C(=O)N3CCC(C)CC3)[nH]c2c1 | 39.8 µM (active)
CC(C)C(OC(=O)CN1C(=O)COc2ccccc21)C(=O)NC1CCCCC1 (stereo not drawn) | inactive
CN1CCN(C(=O)/C=C/c2ccc([N+](=O)[O-])o2)CC1 | 8.91 µM (active)
O=C(COC(=O)c1cc(S(=O)(=O)N2CCCC2)ccc1O)NCCc1ccccc1 | inactive
O=C(N/C(=C/c1ccccc1Cl)C(=O)N1CCCC1)c1ccccc1 | inactive
COc1ccc(CC(=O)Nc2ccc3nc(Nc4cccc(Cl)c4)cc(C)c3c2)cc1OC | inactive
O=C(Nc1ccc2oc(=O)ccc2c1)c1ccc(-c2cccc([N+](=O)[O-])c2)o1 | 39.8 µM (active)
